Compound activity: PubChem BioAssay, National Center for Advancing Translational Sciences (NCATS)
HPGD block = qHTS Assay for Inhibitors of HPGD (15-Hydroxyprostaglandin Dehydrogenase); Potency, µM, for the others: at the top dose activity change, negative = inhibition, usual class: inhibitors; 4.3% of 150,000 active; AID 894, 2007; purified HPGD, NADH fluorescence kinetic, PGE2 substrate; active means well fitted inhibition curve with a large enough effect, not every such curve was filed as active; inconclusive means small, poorly fitted or top-dose-only effect, or another doubt; inactive means no such curve, though single readings can be large or run the other way
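20 nM HPGD preincubated 15 min at room temperature with compound in 50 mM Tris-HCl pH 8, 0.01% Tween 20. Started with 1 mM NAD+ and 30 uM prostaglandin E2; NADH fluorescence (360/450 nm) read 5 times over 30-s intervals, last minus first.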
Tau fluor cs = Counterscreen qHTS for Inhibitors of Tau Fibril Formation, Fluorescence Polarization | 0.93% of 280,000 active | tau K18 P301L Alexa594 fluorescence, heparin fibrillization | Potency, µM (doses to about 57.7 µM), without a hit: at the highest dose activity change, negative = decrease; further: nearly all actives have a fitted effect of over 55% in size
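Human K18 P301L tau (15 uM unlabeled plus 0.24 uM Alexa 594-labeled, final) in 100 mM sodium acetate pH 7 was mixed with compound and 20 uM heparin and incubated 6 hr at 37 C.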
Tau FP inhib = qHTS for Inhibitors of Tau Fibril Formation, Fluorescence Polarization; K18 P301L tau heparin fibrillization, Alexa594 FP, 6 h; Microtubule-associated protein tau (Homo sapiens), P10636; 0.39% of 280,000 active; Potency, µM (series often up to 57.7 µM), for inactives: at the top dose activity, negative = inhibition, usual class: inhibitors; further: nearly all actives have a fitted effect of over 55% in size
Target sequence (P10636 561-689 P618L limits assumed): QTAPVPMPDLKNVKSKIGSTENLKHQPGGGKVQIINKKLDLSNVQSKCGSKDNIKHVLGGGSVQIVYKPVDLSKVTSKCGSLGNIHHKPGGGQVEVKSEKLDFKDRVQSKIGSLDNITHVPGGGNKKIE
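Quantitative HTS format: compounds meet 15 uM recombinant K18 P301L tau and Alexa 594-tau tracer in 100 mM sodium acetate pH 7; 20 uM heparin triggers fibrillization at 37 C over 6 hr; FP gives the signal.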
ALDH1A1 inh = qHTS Assay for Inhibitors of Aldehyde Dehydrogenase 1 (ALDH1A1). Aldehyde dehydrogenase 1A1 (Homo sapiens), P00352. Purified ALDH1A1, NADH fluorescence, propionaldehyde substrate. 7.3% of 220,000 active. Potency, µM (highest dose often 75.3 µM), for inactives: at the top dose activity, negative = inhibition, usual class: inhibitors; active means well fitted inhibition curve with a large enough effect, not every such curve was filed as active; inconclusive means small, poorly fitted or top-dose-only effect, or another doubt; inactive means no such curve, though single readings can be large or run the other way;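 further: plate controls were no enzyme wells and a reference inhibitor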
Target sequence (P00352 whole entry, looked up): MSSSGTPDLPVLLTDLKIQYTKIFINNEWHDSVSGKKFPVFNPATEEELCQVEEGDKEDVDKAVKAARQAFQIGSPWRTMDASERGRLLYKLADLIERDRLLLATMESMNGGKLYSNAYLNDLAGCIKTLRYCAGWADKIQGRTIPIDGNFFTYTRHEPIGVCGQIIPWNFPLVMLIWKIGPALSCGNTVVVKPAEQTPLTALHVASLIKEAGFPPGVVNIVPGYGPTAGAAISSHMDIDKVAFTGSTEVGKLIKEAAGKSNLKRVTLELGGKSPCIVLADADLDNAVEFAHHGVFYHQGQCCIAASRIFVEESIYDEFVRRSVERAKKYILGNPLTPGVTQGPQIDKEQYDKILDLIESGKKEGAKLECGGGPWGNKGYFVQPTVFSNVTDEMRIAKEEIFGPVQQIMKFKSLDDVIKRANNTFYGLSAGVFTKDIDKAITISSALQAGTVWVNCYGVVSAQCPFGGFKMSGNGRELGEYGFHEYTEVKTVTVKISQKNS
JMJD2E inh = qHTS Assay for Inhibitors of Human Jumonji Domain Containing 2E (JMJD2E); JMJD2E catalytic domain, FDH-coupled NADH fluorescence (FDH is formaldehyde dehydrogenase); 1.6% of 230,000 active; AID 2147, 2009; Potency, µM (titrated, usually from 57.1 µM), inactives show top-dose activity change, negative = inhibition, hits mostly inhibitors; active means well fitted inhibition curve with a large enough effect, not every such curve was filed as active; inconclusive means small, poorly fitted or top-dose-only effect, or another doubt; inactive means no such curve, though single readings can be large or run the other way;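 further: 0% = wells with enzyme and -100% = buffer wells without enzyme; nearly all actives have a fitted effect of over 50% in size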
Tau ThT inhib = qHTS for Inhibitors of Tau Fibril Formation, Thioflavin T Binding. Microtubule-associated protein tau (Homo sapiens), P10636. Potency, µM (series often up to 57.4 µM), without a hit: at the top dose activity, negative = inhibition, most hits filed as inhibitors. 2.1% of 270,000 active. recombinant tau K18 P301L (four-repeat tau fragment), heparin-induced fibrillization, ThT fluorescence; further: nearly all actives have a fitted effect of over 55% in size
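Recombinant human tau K18 fragment […] carrying P301L, 15 uM unlabeled plus 0.24 uM Alexa 594-labeled, was fibrillized with 20 uM heparin in 100 mM sodium acetate pH 7 for 6 hr at 37 C; 30 uM ThT fluorescence read after 1 hr.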
The depositor's hits bear a star; u = inconclusive; x = no result given; [ ] = remark or other dose. An excerpt weighted towards active compounds, which were near 9.9% of everything screened. Unless noted, the call rests on the fitted dose curve; in most records, active means well fitted curve in the direction sought with a large enough effect; inconclusive means small, poorly fitted or top-dose-only effect, or another doubt; inactive means no such curve, though single readings can be large; an effect the other way counts as inactive or inconclusive. Unless noted, on the % scale 0 is the no-effect control and ±100 the full control effect; potency means the concentration at half of the fitted maximal effect.

SMILES	HPGD block	Tau fluor cs	Tau FP inhib	ALDH1A1 inh	JMJD2E inh	Tau ThT inhib
COCCNC(=O)c1ccc(C2SCC(=O)N2Cc2ccco2)cc1 (centres undefined)	x	2%	5%	10µM*	8%	4%
CN(Cc1ccccc1)C(=O)Cn1c(=O)c2cccn2c2ccc(F)cc21	x	3%	u	x	x	-7%
COC(=O)N/N=C/c1cc(C)n(-c2ccc(Br)cc2)c1C	x	-22%	8%	u	25µM*	-22%
Cn1c(Cn2c(=O)sc3ccccc32)nnc1SCc1ccccn1	x	-12%	-1%	2µM*	-1%	-11%
Cc1ccc(CN2C(=O)CCC2C(=O)NCCN(CC(C)C)CC(C)C)cc1 (centres undefined)	-7%	-14%	3%	22µM*	u	u
O=C(N/N=C/c1ccc(-c2ccccc2[N+](=O)[O-])o1)c1cccnc1	-15%	-24%	u	u	-28%	7.1µM*
COc1ccc(CNCc2cccc(Oc3ccccc3)c2)cc1	x	-5%	4%	14µM*	u	-4%
CC(=O)N1CCC2(CC1)CN(c1ccncc1)C2	-13%	x	x	10%	x	x
Cc1ccc(-n2c(O)c(C=Nc3ccccc3-c3n[nH]c(=S)[nH]c3=O)c3ccccc3c2=O)cc1C	x	0%	4%	3.5µM*	-8%	7%
COC(=O)c1ccccc1NC(=O)N1CCC(N2CCN(Cc3ccc(F)cc3)C(=O)C2=O)CC1	x	4%	9%	x	x	2%
Cc1ccccc1Nc1oc(-c2ccccc2)nc1-c1cccc2ccccc12	-2%	3%	8%	25µM*	-7%	-9%
CN(C)/C=N/C(=S)Nc1ccccc1Cl	x	-5%	-2%	2%	0%	-1%
Cc1ccc2c(c1)N(C(=O)CSc1nncn1C)C(C)(C)c1ssc(=S)c1-2	-9%	-20%	11%	-1%	9%	u
COc1ccc(CCNC(=O)c2ccc(-c3ccc([N+](=O)[O-])cc3Cl)o2)cc1OC	-9%	u	10%	-4%	-2%	u
CCOC(=O)c1sc(Nc2nc3cc4c(cc3s2)OCO4)cc1C	u	4.5µM*[quencher]	-2%	u	u	u
Cc1ccc(Cc2c(C)nc3nc(SCC(=O)NCc4ccco4)nn3c2C)cc1	-20%	-3%	-1%	-10%	-7%	u
COc1ccccc1NC(=O)CSc1nc2ccccc2n1C(C)=O	16µM*	-15%	-13%	-10%	2%	-11%
Cc1ccc(S(=O)(=O)c2nnn(-c3ccc(F)c(Cl)c3)c2N)cc1	x	-8%	-10%	x	x	1%
NNC(=O)[C@@H](O)[C@H](O)[C@H](O)CO	1%	x	x	5%[13.5 µM]	x	x
O=C(NCC(c1ccc(Cl)cc1)N1CCCCC1)c1ccccc1 (centres undefined)	x	-5%	9%	x	x	3%
CCOC(=O)c1sc(NC(=O)CSc2nc(C)cc(C)n2)c(C#N)c1C	-12%	-25%	4%	-5%	-21%	-17%
O=C(COC(=O)c1ccc([N+](=O)[O-])o1)Nc1nc2ccccc2s1	x	-28%	7%	32µM*	u	u
Cc1cccc(N=Cc2cc3c(cc2[N+](=O)[O-])OCO3)c1	-20%	u	u	u	u	10µM*
Cc1cccc(OCc2nnc(SCC(=O)N3c4ccccc4CCc4ccccc43)o2)c1	x	-18%	-6%	x	-5%	-17%
CCC1CN(C(=O)N2CCC(C(=O)NCCc3ccccc3C)CC2)c2ccccc2O1 (centres undefined)	x	-12%	16%	x	x	-15%
SMILES	HPGD block	Tau fluor cs	Tau FP inhib	ALDH1A1 inh	JMJD2E inh	Tau ThT inhib
Cc1ccc(-c2[nH]c3c(c2-c2c(-n4cccc4)n(C)c(=O)[nH]c2=O)c(=O)[nH]c(=O)n3C)cc1	x	-3%	-8%	x	x	3%
CCOC(=O)c1sc(=S)n(C)c1NC(=O)c1cccc(Br)c1	x	-23%	-14%	x	-7%	u
Cc1ccccc1N1CC(C(=O)Nc2nnc(SCC(=O)Nc3nccs3)s2)CC1=O (centres undefined)	-29%	-17%	2%	16µM*	1%	-9%
CCOC(=O)C1CCN(c2c(Nc3ccc(C)c(C)c3)c(=O)c2=O)CC1	x	-1%	6%	x	6%	x
O=C(O)CCCNS(=O)(=O)c1cccc2nsnc12	-1%	-1%	7%	5%	1%	-4%
CCOC(=O)C1=C(c2ccccc2)NC(=O)NC1c1ccc(N(C)C)cc1 (centres undefined)	-8%	-13%	-1%	14µM*	0%	-14%
O=C(NCCOC(=O)c1ccc(C(=O)OCCNC(=O)c2ccccc2)o1)c1ccccc1	7.9µM*	-14%	0%	u	0%	-9%
COC(=O)c1ccc(C)c(NS(=O)(=O)c2ccc(OC)cc2)c1	-2%	-16%	-8%	0.79µM*	1%	-10%
CCOC(=O)c1c(C)oc(NC(=O)CCl)c1C(=O)OCC	x	-3%	-12%	3.5µM*	6%	-10%
O=C(CCSc1nc(-c2ccco2)cc(C(F)(F)F)n1)NCC1CCCO1 (centres undefined)	u	-2%	0%	-15%	-1%	-5%
COc1ccc(-n2nc(C(=O)Nc3ccc(C(C)=O)cc3)nc2-c2ccccc2)cc1	x	4%	-6%	x	x	13%
CCCC(=O)N1CCN(c2ccc(NC(=S)NC(=O)c3cccc(C)c3)cc2)CC1	x	u	-4%	20µM*	-4%	8.9µM*
Cc1ccc(NC(=O)COC(=O)C2CC2)c(Br)c1	18µM*	-5%	8%	7%	3%	-7%
CCC(C)(C)NC(=O)c1cc(S(=O)(=O)N2CCCCC2)ccc1N1CCOCC1	x	-4%	-11%	2%	1%	0%
O=C(CN1CCCCC1)Nc1ccc(Br)cc1[N+](=O)[O-]	x	-22%	-12%	-15%	4%	-12%
COc1ccc(-n2nnnc2SCC(N)=O)cc1	-1%	8%	2%	1%	-6%	-1%
Cc1ccc(NC(=O)C2CCCN(c3nc4ccccc4s3)C2)c(C)c1 (centres undefined)	x	11%	-4%	x	x	13%
COc1ccc(-c2cc(C(=O)NN)n(-c3ccccc3)n2)cc1	-14%	-5%	-5%	8.9µM*	-1%	-12%
